Sampled rows, rich in hits. Any-hit rate of the full collection: about 19%.
HT1080 IDH1KD tx: qHTS for induction of synthetic lethality in tumor cells producing 2HG: qHTS for the HT-1080-IDH1KD cell line; HT-1080 IDH1 knockdown viability, ATP luminescence, 48 h; Potency, µM (doses to about 46.1 µM), actives largely listed as cytotoxic; 360,000 compounds, 2% hits; AID 686971, 2013
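Knockdown cells (IDH1KD HT-1080) received compounds 2 h after plating at 750 cells/well and were kept 48 h at 37 °C in 5% FBS RPMI. A CellTiter-Glo luminescence read gave % activity for curve fitting.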
DT40 TDP1 no CPT: qHTS for Inhibitors of human tyrosyl-DNA phosphodiesterase 1 (TDP1): qHTS in cells in absence of CPT; DT40 Tdp1-/- hTDP1 cells, no CPT, ATP luminescence, 48 h; 420,000 compounds, 15% hits; Potency, µM (top dose mostly 46.2 µM), usual class: inhibitors; also: nearly all actives have a fitted effect of over 55% in size
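No-CPT arm: Tdp1-/-;hTDP1 DT40 cells (400/well) plus compounds, incubated ≥48 hr at 37 °C. Readout CellTiter-Glo luminescence.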
KB-V1 cytotox: qHTS assay for MDR1-selective chemotherapeutics: Primary screen using the drug-selected MDR subline cells KB-V1. KB-V1 MDR cells viability, CellTiter-Glo, 72 h. Potency, µM (doses to about 46.1 µM), most hits filed as cytotoxic. 400,000 compounds, 3.4% hits; also: nearly all actives have a fitted effect of over 60% in size
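In this primary screen, KB-V1 cells overexpressing P-gp are incubated with library compounds (lowest to highest concentration) for 72 h at 37 degrees C before a luminescent ATP viability read.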
DT40 TDP1 CPT: qHTS for Inhibitors of human tyrosyl-DNA phosphodiesterase 1 (TDP1): qHTS in cells in presence of CPT | AID 686979, 2013 | chicken DT40 Tdp1-/-;hTDP1 cells + 20 nM CPT, ATP luminescence, 48 h | Potency, µM (top dose mostly 46.2 µM), hits mostly inhibitors | 420,000 compounds, 12% hits; also: nearly all actives have a fitted effect of over 55% in size
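Chicken DT40 Tdp1-/- cells complemented with human TDP1, 400 cells/well, exposed to compounds plus 20 nM camptothecin for at least 48 h at 37 C; viability read as ATP content by CellTiter-Glo luminescence.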
HT1080-NT tox: qHTS for induction of synthetic lethality in tumor cells producing 2HG: qHTS for the HT-1080-NT fibrosarcoma cell line; 360,000 compounds, 1.6% hits; HT-1080-NT fibrosarcoma viability, CellTiter-Glo ATP luminescence, 48 h; Potency, µM (highest dose often 46.1 µM), hits mostly cytotoxic;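 also: NT is the 2HG producing partner of a matched IDH1 knockdown line; nearly all actives have a fitted effect of over 55% in size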
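Viability of the 2HG-overproducing fibrosarcoma line after 48 hours of compound exposure at 37 degrees C was determined by luminescence with CellTiter-Glo, and concentration-effect curves were then fitted and categorized.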
KB-3-1 tox: qHTS assay for MDR1-selective chemotherapeutics: Primary screen using the parental adenocarcinoma cell KB-3-1; Potency, µM (series often up to 46.1 µM), hits mostly cytotoxic; KB-3-1 viability, CellTiter-Glo ATP luminescence, 72 h; 400,000 compounds, 1.4% hits; also: nearly all actives have a fitted effect of over 60% in size
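KB-3-1 parental drug-naive adenocarcinoma cells in DMEM/10% FBS, incubated 72 h at 37 C with pin-transferred compounds across a concentration series. Viability by CellTiter-Glo luminescence; concentration-response curves fitted after normalization.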
Large screens that a line does not name were inactive. Calls follow the shape of the dose curve; as a rule, active = well fitted curve in the direction sought with a large enough effect; inconclusive = small, poorly fitted or top-dose-only effect, or another doubt; inactive = no such curve, though single readings can be large; an effect the other way counts as inactive or inconclusive.

CC(=O)Nc1cccc2cc(S(=O)(=O)O)ccc12	none
CCN(CC)CCNC(=O)c1cc(-c2cccnc2)nc2ccc(S(=O)(=O)N3CCC(C)CC3)cc12	DT40 TDP1 no CPT inconclusive, DT40 TDP1 CPT inconclusive
CC(C)(C)C(=O)NCCCc1nc2ccccc2n1CCCOc1ccc(Cl)cc1	HT1080 IDH1KD tx inconclusive, DT40 TDP1 no CPT 8.2µM, KB-V1 cytotox 16µM, DT40 TDP1 CPT 6.5µM, HT1080-NT tox inconclusive, KB-3-1 tox inconclusive
COc1ccc(CCC(=O)NCCOc2ccccc2Cl)cc1	DT40 TDP1 no CPT inconclusive, DT40 TDP1 CPT inconclusive
CCCCC1=CC2=C(c3ccco3)C(=O)C(C)(OC(=O)c3ccc(OC)cc3)C(=O)C2=CN1Cc1ccccc1 (configuration not stated)	DT40 TDP1 no CPT 4.61µM, DT40 TDP1 CPT 5.17µM
CC(C)C(=O)NC(c1ccc(Cl)cc1Cl)c1ccc2cccnc2c1O (configuration not stated)	HT1080 IDH1KD tx inconclusive, DT40 TDP1 no CPT 5.2µM, DT40 TDP1 CPT 6.5µM, HT1080-NT tox inconclusive
CCCCCC(=O)N(c1ccc(OCC)cc1)S(=O)(=O)c1ccc2c(c1)n(C)c(=O)n2C	DT40 TDP1 no CPT 16µM, DT40 TDP1 CPT 21µM (no result: HT1080 IDH1KD tx, HT1080-NT tox)
CN1CCN2c3ccccc3CC3(C(=O)OC(C)(C)OC3=O)C2C1 (configuration not stated)	none (no result: HT1080 IDH1KD tx, HT1080-NT tox)
Cc1cc(C)cc(N2C(=O)c3nccnc3C2=O)c1	none
Nc1nccnc1C(=O)OCC(=O)NC1CCCc2ccccc21 (configuration not stated)	KB-V1 cytotox inconclusive
Cc1ccc(C2Nc3cc(C)c(C)cc3-n3c(-c4ccccc4)c4c(=O)n(C)c(=O)n(C)c4c32)o1 (configuration not stated)	DT40 TDP1 no CPT 9.2µM, KB-V1 cytotox inconclusive, DT40 TDP1 CPT 7.31µM (no result: HT1080 IDH1KD tx, HT1080-NT tox)
O=[N+]([O-])c1cc(NS(=O)(=O)c2ccc(Cl)nc2)ccc1Cl	HT1080 IDH1KD tx inconclusive, DT40 TDP1 no CPT 16µM, KB-V1 cytotox inconclusive, DT40 TDP1 CPT inconclusive, HT1080-NT tox inconclusive
COc1ccc(C(=O)N2CCN(S(=O)(=O)c3ccc(C)cc3C)CC2)cc1OC	DT40 TDP1 no CPT inconclusive
Cc1cc([N+](=O)[O-])nn1CCC(=O)Nc1nccs1	none
O=C(c1cc2sccc2n1Cc1ccccc1)N1CCc2ccccc21	HT1080 IDH1KD tx inconclusive, DT40 TDP1 no CPT inconclusive, KB-V1 cytotox 10µM
COC(=O)c1ccc(OCC2c3cc(OC)c(OC)cc3CCN2C(=O)C2CC2)cc1 (configuration not stated)	DT40 TDP1 no CPT inconclusive, DT40 TDP1 CPT inconclusive, HT1080-NT tox inconclusive
CCOC(=O)C1=C(COC(=O)CCOc2ccccc2)NC(=O)NC1C (configuration not stated)	DT40 TDP1 no CPT 23µM, DT40 TDP1 CPT 23µM
Cc1ccc(CNC(=O)Cn2cc(S(=O)(=O)Cc3ccccc3Cl)c3ccccc32)cc1	DT40 TDP1 no CPT 14.6µM, DT40 TDP1 CPT 18.4µM (no result: HT1080 IDH1KD tx, HT1080-NT tox)
O=C(c1ccccc1C(=O)N1CCN(c2ccc(F)cc2)CC1)N1CCN(c2ccc(F)cc2)CC1	DT40 TDP1 no CPT 9.2µM, KB-V1 cytotox 9.2µM, DT40 TDP1 CPT inconclusive
O=C(Cc1ccc2ccccc2c1)NO	none (no result: KB-V1 cytotox, KB-3-1 tox)
CCOc1ccc(CCNC(=O)c2cn(CC)c3ccc(S(=O)(=O)N4CCc5ccccc5C4)cc3c2=O)cc1OCC	DT40 TDP1 no CPT 12µM, DT40 TDP1 CPT 18µM (no result: HT1080 IDH1KD tx, HT1080-NT tox)
Cc1ccc(S(=O)(=O)Nc2ccc3c(c2)n(C)c(=O)n3C)cc1	DT40 TDP1 no CPT inconclusive, DT40 TDP1 CPT 10µM, KB-3-1 tox inconclusive
CCCC(NC(=O)CCc1c(C)c2cc3c(-c4ccccc4)coc3cc2oc1=O)C(=O)O (configuration not stated)	none
CCOC(=O)c1ccc(NC(=O)C2CCCN(S(=O)(=O)c3ccc(F)cc3)C2)cc1 (configuration not stated)	HT1080 IDH1KD tx inconclusive, DT40 TDP1 no CPT 23µM, KB-V1 cytotox inconclusive, DT40 TDP1 CPT inconclusive, HT1080-NT tox inconclusive
Cc1ccc(Sc2cc(C(=O)NCCN(C)C)c3ccccc3n2)cc1	DT40 TDP1 no CPT inconclusive, DT40 TDP1 CPT inconclusive, HT1080-NT tox inconclusive
O=C(NC1(Cc2ccccc2)CCN(Cc2ccc(-c3ccccc3)cc2)C1=O)c1ccccc1 (configuration not stated)	HT1080 IDH1KD tx inconclusive, DT40 TDP1 no CPT 23µM, KB-V1 cytotox inconclusive, DT40 TDP1 CPT 21µM, HT1080-NT tox inconclusive, KB-3-1 tox inconclusive
S=C(NC1CCCCC1)N(CCc1nc2ccccc2[nH]1)C1CCCC1	DT40 TDP1 no CPT inconclusive, KB-V1 cytotox 16µM, DT40 TDP1 CPT inconclusive, KB-3-1 tox inconclusive
Cc1cc(Br)ccc1NC(=O)CNC(=O)CN1C(=O)NC2(CCCCCC2)C1=O	none
O=C(c1cccc(F)c1F)N1CCOc2ccc(CN3CCN(Cc4ccccn4)CC3)cc2C1	none (no result: HT1080 IDH1KD tx, KB-V1 cytotox, HT1080-NT tox, KB-3-1 tox)
CCOC(=O)N1CCN(C(=O)c2cccc(N3C(=O)NC4CC3(C)Oc3ccc(Cl)cc34)c2)CC1 (configuration not stated)	HT1080 IDH1KD tx 7.3µM, DT40 TDP1 no CPT 3.3µM, DT40 TDP1 CPT inconclusive, HT1080-NT tox 7.3µM, KB-3-1 tox inconclusive
COc1ccc(-n2ccn(CC(=O)Nc3ccccc3OC)c(=O)c2=O)cc1	none
CNC(=O)CSc1nc(N)c2c3c(sc2n1)CCC3	KB-V1 cytotox 21µM
COc1ccc(C(CNC(=O)c2ccco2)N2CCOCC2)cc1 (configuration not stated)	none
Cc1ccc(N2C(=O)CSC23C(=O)N(CC(=O)NCCc2ccccc2)c2ccccc23)cc1 (configuration not stated)	none (no result: HT1080 IDH1KD tx, HT1080-NT tox)
CC(=O)C(Cl)C(=O)Nc1ccccc1 (configuration not stated)	HT1080 IDH1KD tx inconclusive, DT40 TDP1 no CPT 4.11µM, DT40 TDP1 CPT 2.59µM, HT1080-NT tox inconclusive, KB-3-1 tox 20.6µM
O=C(O)Cn1c(SCCOc2ccccc2F)nc2ccccc21	HT1080 IDH1KD tx inconclusive, DT40 TDP1 no CPT 16µM, KB-V1 cytotox inconclusive, DT40 TDP1 CPT inconclusive
O=C(CC1Sc2ccccc2NC1=O)NNc1cccc(Cl)c1Cl (configuration not stated)	HT1080 IDH1KD tx inconclusive, DT40 TDP1 no CPT inconclusive, KB-V1 cytotox 21µM, DT40 TDP1 CPT inconclusive, HT1080-NT tox inconclusive

High-throughput results as filed in PubChem BioAssay.
